Test systems include HCT-15 colon; HT29 colon; SNB-75 CNS; SNB-19 CNS; U251 CNS; PC-3 prostate; SK-MEL-5 melanoma; UACC-62 melanoma; LOX IMVI melanoma; SK-MEL-28 melanoma; SK-MEL-2 melanoma; EKVX NSCLC; SN12C renal; UO-31 renal; TK-10 renal; ACHN renal; CAKI-1 renal; A498 renal; CCRF-CEM leukemia; MOLT-4 leukemia.
Test in all cases: NCI-60 one-dose screen, 48 h (100 = growth as untreated, 0 = no growth, -100 = all killed)
Conditions in all cases: 10 µM unless noted

This is part of a sample that, as a whole, favours compounds with a hit. Of some 83,000 tested, about 20% had one in any assay.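 Plates (96-well) were seeded with cells, treated with compound at one concentration, and incubated for 48 hours before percent growth was determined.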 A number with no mark means an inactive call. Activity calls are given as the source filed them. Rule for the calls: active = growth percent below 10; inactive = the rest.

As to `Cc1nc2sc(C(=O)Nc3ccc(Cl)cc3)c(N)c2cc1C(O)c1ccccc1` (stereo not given), the growth in the assay with HCT-15 colon is 28.9%; in the assay on HT29 colon it was 25%; with SNB-75 CNS, 26.5%; in the assay on SNB-19 CNS it was 41.2%; in the assay on U251 CNS, 32.8%; in the assay on PC-3 prostate, 21.9%. Further, the growth is 30.4% in the assay on SK-MEL-5 melanoma; 17.7% in the assay with UACC-62 melanoma; 33.4% in the assay with LOX IMVI melanoma; 57.5% in the assay with SK-MEL-28 melanoma; 56.6% in the assay on SK-MEL-2 melanoma; 44.2% in the assay on EKVX NSCLC. Moreover, the growth was 40.6% in the assay on SN12C renal; 47.9% in the assay with UO-31 renal; 60.3% in the assay on TK-10 renal; 33.4% with ACHN renal; 47.5% with CAKI-1 renal; 13.5% in the assay on A498 renal. The values for the growth with CCRF-CEM leukemia and with MOLT-4 leukemia were 13.4% and 17.8%, respectively.

As to `COc1ccc2c(c1)c(-c1nc(-c3cn(C)c4ncccc34)cs1)cn2CCO`, the growth is 61.1% with HCT-15 colon; 75.3% in the assay with HT29 colon; 91.3% in the assay on SNB-75 CNS; 90.2% with SNB-19 CNS; 78.5% with U251 CNS; 69.1% with PC-3 prostate. Further, the growth was 74.2% with SK-MEL-5 melanoma; 80.4% with UACC-62 melanoma; 59.3% in the assay with LOX IMVI melanoma; 86% in the assay with SK-MEL-28 melanoma; 93% with SK-MEL-2 melanoma; 67.5% in the assay on EKVX NSCLC. The growth in the assay on SN12C renal was 86.1%; in the assay on UO-31 renal, 67.7%; in the assay with TK-10 renal, 83%; with ACHN renal it was 72.1%; in the assay on CAKI-1 renal it was 88.7%; in the assay with A498 renal, 49.3%. Also, the growth in the assay with CCRF-CEM leukemia was 43.3%; in the assay on MOLT-4 leukemia, 58.2%.

`CC(C)CSc1oc(-c2ccccc2)nc1S(=O)(=O)c1ccccc1`: the growth in the assay on HCT-15 colon is 93.7%; in the assay with HT29 colon it was 86.2%; with SNB-75 CNS, 89.3%; with SNB-19 CNS, 102%; in the assay on U251 CNS it was 84.2%; with PC-3 prostate it was 79.9%. Further, the growth in the assay with SK-MEL-5 melanoma was 90.7%; with UACC-62 melanoma it was 66.9%; with LOX IMVI melanoma it was 96.1%; with SK-MEL-28 melanoma, 115%; in the assay on SK-MEL-2 melanoma, 95.9%; with EKVX NSCLC it was 88.8%. Besides, the growth in the assay with SN12C renal was 95%; in the assay on UO-31 renal, 75.7%; with TK-10 renal, 65.6%; in the assay with ACHN renal, 89.9%; in the assay with CAKI-1 renal it was 76.7%; with A498 renal it was 84.9%. Besides, the growth was 86.9% in the assay on CCRF-CEM leukemia and 76.1% in the assay with MOLT-4 leukemia.

Consider `C=C(c1ccc(C(=O)O)cn1)c1cc2c(cc1C)C(C)(C)CCC2(C)C`, for which the growth was 85.8% with HCT-15 colon; 93.8% in the assay with HT29 colon; 94% with SNB-75 CNS; 99.7% in the assay on SNB-19 CNS; 75.6% in the assay with U251 CNS; 71.1% in the assay with PC-3 prostate. For the same compound, the growth in the assay on SK-MEL-5 melanoma was 70.8%; in the assay with UACC-62 melanoma it was 94.3%; in the assay on LOX IMVI melanoma, 87.3%; with SK-MEL-28 melanoma, 96.8%; in the assay on SK-MEL-2 melanoma, 84%; in the assay on EKVX NSCLC it was 83.9%. Further, the growth in the assay on SN12C renal is 95.7%; in the assay on UO-31 renal it was 81.5%; in the assay on TK-10 renal, 131%; in the assay on ACHN renal it was 91.8%; in the assay on CAKI-1 renal, 87.9%; in the assay on A498 renal it was 80%. The values for the growth in the assay on CCRF-CEM leukemia and with MOLT-4 leukemia were 83.5% and 95.7%, respectively.

In the case of `C#CCn1cnc2c(Nc3cccc(NC(=O)CCl)c3)ncnc21`, the growth is 23.4% in the assay with HCT-15 colon; 26.9% in the assay on HT29 colon; 33.2% in the assay with SNB-75 CNS; 58.7% in the assay with SNB-19 CNS; 19.1% with U251 CNS; 28.6% in the assay on PC-3 prostate. Besides, the growth in the assay on SK-MEL-5 melanoma is 31.4%; in the assay with UACC-62 melanoma, 19.7%; in the assay on LOX IMVI melanoma, 24%; with SK-MEL-28 melanoma it was 39.5%; in the assay on SK-MEL-2 melanoma it was 46%; in the assay with EKVX NSCLC, 45.3%. Moreover, the growth with SN12C renal was 31.2%; in the assay with UO-31 renal, 46.7%; in the assay with TK-10 renal, 76.9%; in the assay with ACHN renal it was 23.4%; in the assay on CAKI-1 renal, 29.9%; in the assay on A498 renal, 78.7%. Further, the growth in the assay with CCRF-CEM leukemia was 4.81% (active); with MOLT-4 leukemia, 4.44% (active).

In the case of `CC1O[C@@H]2C[C@@](O)([C@H]1O)n1c3ccccc3c3c4c(c5c6ccccc6n2c5c31)C(=O)NC4=O` (stereo not given in full), the growth with HCT-15 colon is 62%; with HT29 colon it was 28.6%; in the assay with SNB-75 CNS it was 44.8%; in the assay with SNB-19 CNS, 35%; with U251 CNS, 24.8%; with PC-3 prostate, 41.2%. Further, the growth is 1.39% (active) in the assay with SK-MEL-5 melanoma; 9.56% (active) with UACC-62 melanoma; 7.1% (active) in the assay with LOX IMVI melanoma; 69.1% in the assay with SK-MEL-28 melanoma; 75.4% in the assay with SK-MEL-2 melanoma; 68.7% in the assay with EKVX NSCLC. The growth was 55.1% with SN12C renal; 24.8% with UO-31 renal; 79.6% with TK-10 renal; 19.3% in the assay with ACHN renal; 28% in the assay with CAKI-1 renal; 42.4% in the assay with A498 renal. The growth is 27.9% with CCRF-CEM leukemia and 10.5% in the assay with MOLT-4 leukemia.

Consider `CCN(CC)c1ccc(/C=C\c2cc(C)c3cc(C)ccc3n2)cc1`, for which the growth in the assay with HCT-15 colon was 21.1%; in the assay with HT29 colon it was -17.9% (active); in the assay with SNB-75 CNS, 39.7%; in the assay with SNB-19 CNS it was 49.5%; in the assay on U251 CNS, 25.6%; in the assay on PC-3 prostate, 23.1%. Also, the growth in the assay with SK-MEL-5 melanoma was 2.69% (active); in the assay with UACC-62 melanoma it was 36.8%; in the assay on LOX IMVI melanoma it was 18.1%; in the assay on SK-MEL-28 melanoma it was 50.7%; with SK-MEL-2 melanoma, 14.4%; in the assay with EKVX NSCLC, 61.6%. Besides, the growth in the assay on SN12C renal is 45.1%; with UO-31 renal it was 26.6%; in the assay with TK-10 renal, 54.8%; in the assay on ACHN renal, 38.8%; in the assay with CAKI-1 renal it was 28.5%; in the assay on A498 renal, 18.2%. The growth in the assay with CCRF-CEM leukemia was 34.1%; in the assay on MOLT-4 leukemia it was 40.2%.

For `CCSC1=CC(=O)c2ccccc2C1=O`, the growth with HCT-15 colon is 73%; in the assay on HT29 colon it was 105%; in the assay with SNB-75 CNS, 52.8%; in the assay with SNB-19 CNS, 87.6%; in the assay with U251 CNS, 79.1%; in the assay with PC-3 prostate, 73%. In addition, the growth is 50.8% in the assay on SK-MEL-5 melanoma; 59.1% in the assay on UACC-62 melanoma; 47.7% in the assay with LOX IMVI melanoma; 36.7% with SK-MEL-28 melanoma; 94.2% with SK-MEL-2 melanoma; 92.8% in the assay with EKVX NSCLC. Moreover, the growth with SN12C renal was 82.8%; in the assay with UO-31 renal, 27%; with TK-10 renal, 89%; in the assay on ACHN renal it was 3.01% (active); in the assay on CAKI-1 renal it was 32.2%; in the assay with A498 renal, 97.8%. For the same compound, the growth is -6.88% (active) in the assay on CCRF-CEM leukemia and 5.83% (active) in the assay with MOLT-4 leukemia.

These data come from PubChem BioAssay (NCI).
